PubChem BioAssay AID504847 (National Center for Advancing Translational Sciences (NCATS), 2011)
Screen size: about 400,000 compounds; about 3,700 (0.93%) were called active. About 3% were inconclusive and are not listed. The sample as a whole holds a higher share of actives than the screen did. Some structures have more than one record in an assay (separate samples or runs), and their calls can disagree. A number with no mark means an inactive call. Calls follow the shape of the dose curve; as a rule, active = well fitted inhibition curve with a large enough effect; inconclusive = small, poorly fitted or top-dose-only effect, or another doubt; inactive = no such curve, though single readings can be large or run the other way.

target: Vitamin D3 receptor (Homo sapiens) (UniProt P11473); test: Inhibitors of the vitamin D receptor (VDR): qHTS; settings: VDR-SRC2-3 peptide fluorescence polarization, 2 h; max response, negative = inhibition: stronger effect = lower value
Source text: The vitamin D receptor (VDR) is a ligand-activated transcription factor and is partially responsible for the regulation of the endocrine system. This includes the transcriptional regulation of genes involved in the production of the parathyroid hormone (PTH) and the regulation of the blood calcium level. High levels of PHT can cause hypercalcemia in the case of primary and tertiary hyperparathyroidism. The VDR-mediated gene regulation, activated by its ligand 1,25-dihydroxyvitamin D3 (1,25-(OH)2D3), is governed by the recruitment of coactivators. Our hypothesis is that small molecules, with the ability to inhibit the interaction between VDR and certain coactivators, are able to selectively modulate VDR-mediated transcription. Our long term objective is the application these VDR-coactivator inhibitors to study the role of VDR-coactivator binding for specific VDR regulated genes. Ultimately, these molecules can be developed into new treatments for hypercalcemic hyperparathyroidism. No small molecule or non-peptide inhibitors are known for the VDR-coactivator interaction.
In a collaboration between the University of Wisconsin, Milwaukee and the NIH Chemical Genomics Center (NCGC) a HTS-compatible enzymatic assay was developed. The assay uses fluorescence polarization as its read-out to measure the inhibition between VDR and coregulator peptide SRC2-3 exerted by small molecules. This assay was used to screen the NIH Molecular Libraries Small Molecule Repository (MLSMR).
NIH Chemical Genomics Center [NCGC]
NIH Molecular Libraries Probe Centers Network [MLPCN]
Assay Submitter (PI): Alexander Arnold, University of Wilwaukee
Both solutions are kept at 4 deg C and protected from light and dispensed using a Kalypsys dispenser. Then 23nl of compounds and controls are added with Kalypsys pintool. […] Plate is centrifuged at 1000 RPM for 15 seconds to remove any residual bubbles. The plate is then incubate at ambient room temperature for 2 hours.
% is scaled to controls: 0 for no effect and ±100 for the full control effect; potency is read from the fitted curve at half-maximal effect.

Sequence of Vitamin D3 receptor (Homo sapiens) (P11473 whole entry, looked up): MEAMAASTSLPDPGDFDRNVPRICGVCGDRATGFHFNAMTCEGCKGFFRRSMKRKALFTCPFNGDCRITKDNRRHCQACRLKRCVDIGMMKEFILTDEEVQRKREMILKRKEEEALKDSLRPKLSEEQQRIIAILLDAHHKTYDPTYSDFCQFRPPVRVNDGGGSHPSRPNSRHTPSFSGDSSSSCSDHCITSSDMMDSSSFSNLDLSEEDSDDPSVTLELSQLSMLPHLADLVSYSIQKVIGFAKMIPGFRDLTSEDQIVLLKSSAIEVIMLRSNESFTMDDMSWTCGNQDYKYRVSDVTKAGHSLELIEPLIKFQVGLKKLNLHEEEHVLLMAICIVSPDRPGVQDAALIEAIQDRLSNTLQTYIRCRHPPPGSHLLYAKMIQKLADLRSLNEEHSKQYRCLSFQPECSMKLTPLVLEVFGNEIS

SMILES | max response, negative = inhibition [%] | Potency
CN(C)c1nc(NN)nc(Nc2ccc(F)cc2)n1 | -11.3 | 
Cc1ccc(NC(=O)CSc2nc3c([nH]c4ccccc43)c(=O)n2-c2ccccc2)cc1Cl | 5.44 | 
COc1cc(C(=O)N2CCN(c3ccc(Nc4ccc(C)cc4)nn3)CC2)cc(OC)c1OC | 13.1 | 
O=C(O)c1ccccc1CSc1nc2ccccc2s1 |  | 89.1 µM (active)
COc1ccccc1CNC(=O)c1ccc(NC(=O)N2CC(C)Sc3ccccc32)cc1 (configuration not stated) | -3.93 | 
COc1cc(OC)c2c(c1Cl)OC1(C2=O)C(O)=CC(=O)CC1C (configuration not stated) | 1.06 | 
C=CC(=O)c1ccc2ccccc2c1 |  | 1.78 µM (active)
O=C(c1ccco1)N1CCC[C@@]2(CCN(c3ccccc3)C2)C1 |  | 44.7 µM (active)
CCOC(=O)c1nnn(CC(=O)NC(=O)Nc2ccccc2F)c1C(=O)OCC | 1.08 | 
CCCCCCCC[C@@H](O)/C=C/C=C/C=C\[C@@H](O)CCCC(=O)O | 10.9 | 
C=CC(C1=CC(=O)C=CC1=O)c1ccc(O)cc1 (configuration not stated) |  | 39.8 µM (active)
CC1=C(c2ccc(F)cc2)S(=O)(=O)N=C1N1CCC(C(=O)NCCc2ccccc2C)CC1 | 9.29 | 
COc1ccccc1N1CCN(/N=C/c2ccc(O)cc2O)CC1 | -16.7 | 
COc1cc(/C=C2/C(=O)ON=C2C)ccc1OCc1cccc(F)c1 |  | 25.1 µM (active)
COCCn1c(=O)c(-c2cc(F)cc(F)c2)nc2cnc(N3CCNCC3)nc21 | -11.9 | 
COC(=O)c1c(C)oc2ccc(N(C(=O)Oc3ccccc3)S(=O)(=O)c3ccccc3)cc12 | 2.55 | 
COc1ccccc1N1CCN(C(CNC(=O)C(=O)NCc2ccc(C)cc2)c2cccnc2)CC1 (configuration not stated) | 1.11 | 
COc1cc(C(=O)Nc2ccc(-n3c(C)nc4ccccc4c3=O)cc2)cc(OC)c1OC | -3.22 | 
CC/C(O)=N\S(=O)(=O)c1ccc(N=NN(C)C)cc1 | 15.8 | 

SMILES | max response, negative = inhibition [%] | Potency
COc1cc(/C=C2/C(=O)NN(c3ccc(F)cc3)C2=O)cc([N+](=O)[O-])c1O | -24.2 | 
O=c1n(Cc2cccc(C(F)(F)F)c2)c2ccccc2c2nc(-c3ccccc3)nn12 | -21.7 | 
CN(C(=O)CSc1nc2ccc(NC(=O)COc3ccccc3)cc2s1)c1ccccc1 | 3.21 | 
Cc1c(S(=O)(=O)O)oc2c1C(=O)C(=O)c1c-2ccc2c1CCCC2(C)C |  | 8.91 µM (active)
CCCCCCCC1=Cc2ccc(F)cc2C(C(C(=O)OC)C(=O)OC)N1C(=O)OC (configuration not stated) | 2.51 | 
CN1CCN(C(=O)c2ccc(-c3ccc(Br)cc3)o2)CC1 | -9.02 | 
COc1ccccc1CNC(=O)CCCCn1c(=O)c2ccccc2n(CC(=O)Nc2cc(Cl)ccc2C)c1=O | -8.69 | 
COc1ccc(C2(C#N)CCC(C(=O)O)CC2)cc1OC1CCCC1 (configuration not stated) | 5.35 | 
NS(=O)(=O)c1ccc(NC(=O)CSc2nnc3c(n2)[nH]c2ccccc23)cc1 | 5.25 | 
O=C(NCCCc1ccccc1)c1ccc2c(c1)sc1nc(-c3ccc(F)cc3)cn12 | 9.26 | 
Oc1cc(O)c2c(c1)OC(c1ccc(O)c(O)c1)C(O)C2 (configuration not stated) | -19.6 | 35.5 µM (active)
O=C(Nc1ccccc1-c1nnn(CC(=O)N2CCN(c3ccccc3)CC2)n1)c1cccs1 | -0.102 | 
CC(=O)NCC(O)c1ccc([N+](=O)[O-])cc1 (configuration not stated) | -16.9 | 
Cc1nc2ccn(Cc3cccnc3)c(=O)c2cc1C(=O)N1CCN(c2ccccc2F)CC1 | -2.65 | 
CN1CCN2c3ccccc3Cc3ccccc3[C@@H]2C1 | -7.22 | 
COc1ccc(CCC(=O)c2c(O)cc(OC3OC(CO)C(O)C(O)C3O[C@@H]3OC(C)C(O)C(O)C3O)cc2O)cc1O (some centres not stated) | -4.57 | 
O=C(NNC(=O)c1ccccc1O)c1ccccc1O | 10.5 | 
CC(C)(C)C(=O)CSc1nc2ccccc2o1 | -1.66 | 
Cc1nn(CC(=O)N2CCN(c3cccc(C(F)(F)F)c3)CC2)c(=O)c2cc3sccc3n12 | -6.46 | 

SMILES | max response, negative = inhibition [%] | Potency
COc1ccccc1NC(=O)[C@H](COCc1ccccc1)NC(=O)OC(C)(C)C | 6.86 | 
COc1cccc(C(=O)CC(=O)C(=O)Nc2ccc([N+](=O)[O-])cc2C)c1 | -6.66 | 
CCOc1cc(CNC(=O)c2sc3ncnc(N(C)C4CCCCC4)c3c2C)ccc1OC | 5.17 | 
COc1ccc(Cl)cc1NC(=O)c1sc2nc3c(cc2c1N)CN(C)CC3 | -1.58 | 
O=C(NCCCO)C(=O)Nc1c2c(nn1-c1ccccc1)CSC2 | 5.32 | 
COc1ccc(OC)c(-n2c(-c3ccn[nH]3)n[nH]c2=S)c1 | -3.11 | 
CC(C)n1cnc2c(NCc3ccccc3)cc(OCC3CCN(C)CC3)cc21 |  | 50.1 µM (active)
CCOc1ccc(-c2n[nH]c3c2C(c2ccccc2OC)N(c2ccc(Br)cc2)C3=O)cc1 (configuration not stated) | -27 | 
CCC(=O)Nc1ccc2nc(SCC(=O)N3CCc4ccccc43)sc2c1 | 13 | 
CCN(CC)c1nn2c(=O)c(C(=O)NCCc3ccccc3)cnc2s1 | 2.65 | 
CN(C)c1nccc(NCc2ccccc2)c1C#N | 28.6 | 
Cc1ccc(-c2noc(-c3nnn(-c4cccc(C(F)(F)F)c4)c3N)n2)cc1 | 7.83 | 
COc1cc(OC)cc(C(=O)NCCc2csc3nc(-c4ccccc4F)nn23)c1 | 1.56 | 
COc1ccc(/C=C/C(=O)c2cc(Br)ccc(=O)c2O)cc1 |  | 50.1 µM (active)
N#Cc1ccccc1-n1c(N)c(C(=O)N2CCCC2)sc1=S |  | 50.1 µM (active)
Cc1ccc(C(NC(=O)N2CCCC2)C(Cl)(Cl)Cl)cc1F (configuration not stated) | 6.9 | 
Cc1ccc(C2c3[nH]c4ccccc4c3CCN2C(=O)c2cccc(C)c2)cc1 (configuration not stated) | 4 | 
COC(=O)c1sc(N2CCN(Cc3ccccc3)CC2)nc1N | 1.38 | 
